Hits are enriched below; roughly 11% of the tested compounds scored in any of these assays.
PLK1 PBD block: blocks phosphopeptide binding to human PLK1 polo-box domain; Plk1 PBD binding of FITC phosphopeptide, fluorescence polarization; Potency, µM, without a hit: max response, negative = inhibition, actives largely listed as inhibitors; 2.8% of 360,000 active; P53350; AID 720504; also: series mostly up to about 57 µM; % is scaled to controls: 0 for no effect and ±100 for the full control effect; nearly all actives have a fitted effect of over 65% in size
HP1b binding inh: HP1-beta chromodomain-methylated histone interaction inhibition; AlphaScreen HP1-beta / biotin-H3K9me3 peptide binding; Potency, µM (doses to about 114 µM), inactives show top-dose activity change, negative = inhibition, actives largely listed as inhibitors; 0.56% of 390,000 active; AID 540317; also: nearly all actives have a fitted effect of over 70% in size
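Compound inhibition of the preformed complex between 50 nM HP1-beta and 50 nM biotinylated H3K9me3 peptide was read by AlphaScreen. Buffer was PBS pH 7.4 with 0.01% Tween-20. Incubations ran 30 min at room temperature, with 10 ug/mL donor/acceptor beads.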
BAZ2B inh: blocks human BAZ2B. Q9UIF8. AlphaScreen BAZ2B-H3K14Ac peptide displacement. Potency, µM (doses to about 114 µM), without a hit: top-dose activity change, negative = inhibition, actives largely listed as inhibitors. 4.4% of 360,000 active. AID 504333; also: % is scaled to controls: 0 for no effect and ±100 for the full control effect; nearly all actives have a fitted effect of over 60% in size
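Multi-concentration screen (max 110 uM) measuring displacement of acetylated histone H3 peptide from BAZ2B by AlphaScreen, using 50 nM protein, 50 nM peptide and 10 ug/mL streptavidin donor plus Ni-chelate acceptor beads.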
VDR inhibitor: blocks the human vitamin D receptor; 0.93% of 400,000 active; VDR-SRC2-3 peptide fluorescence polarization, 2 h; Potency, µM, without a hit: max response, negative = inhibition, usual class: inhibitors; AID 504847; also: % is scaled to controls: 0 for no effect and ±100 for the full control effect
Target sequence (P11473 whole entry, looked up): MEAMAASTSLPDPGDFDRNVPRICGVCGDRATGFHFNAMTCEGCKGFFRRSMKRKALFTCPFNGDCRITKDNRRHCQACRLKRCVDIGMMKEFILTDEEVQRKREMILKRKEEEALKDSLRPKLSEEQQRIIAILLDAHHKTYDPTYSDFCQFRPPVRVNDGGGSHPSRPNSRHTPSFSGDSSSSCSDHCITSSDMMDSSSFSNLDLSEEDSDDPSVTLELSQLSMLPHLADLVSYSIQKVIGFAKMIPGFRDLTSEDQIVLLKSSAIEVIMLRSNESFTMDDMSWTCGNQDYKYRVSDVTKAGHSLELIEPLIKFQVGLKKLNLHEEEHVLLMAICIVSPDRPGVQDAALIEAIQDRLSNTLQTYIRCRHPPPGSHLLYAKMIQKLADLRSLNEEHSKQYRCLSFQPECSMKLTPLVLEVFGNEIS
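Compounds are added to VDR with labelled SRC2-3 coactivator peptide and held 2 h at room temperature. Inhibition of the VDR–peptide interaction is then read as a change in fluorescence polarization.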
G9a inh: blocks human histone lysine methyltransferase G9a | 8.8% of 350,000 active | Q96KQ7 | Potency, µM (highest dose often 102 µM), for inactives: top-dose activity, negative = inhibition, usual class: inhibitors | G9a H3K9 monomethylation, AlphaScreen, 2 h; also: % is scaled to controls: 0 for no effect and ±100 for the full control effect; nearly all actives have a fitted effect of over 75% in size
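AlphaScreen read-out: biotin-H3K9 peptide (500 nM) methylation by 20 nM enzyme with 20 uM SAM, 2 h at room temperature after 15 min compound preincubation; anti-monomethyl H3K9 antibody plus donor/acceptor beads, 10 min dark.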
JMJD2A Tudor inh: blocks the human JMJD2A Tudor domain | O75164 | 4.4% of 390,000 active | Potency, µM (highest dose often 114 µM), without a hit: at the highest dose activity change, negative = inhibition, usual class: inhibitors | AID 504339 | AlphaScreen JMJD2A-Tudor / H3K4me3 peptide binding; also: % is scaled to controls: 0 for no effect and ±100 for the full control effect; nearly all actives have a fitted effect of over 50% in size
* hit, by the source's call; ? = inconclusive; nt = no result given; [ ] = dose if it differs, or a comment. Calls follow the shape of the dose curve; as a rule, active = well fitted curve in the direction sought with a large enough effect; inconclusive = small, poorly fitted or top-dose-only effect, or another doubt; inactive = no such curve, though single readings can be large; an effect the other way counts as inactive or inconclusive. Potency is read from the fitted curve at half-maximal effect.

SMILES	PLK1 PBD block	HP1b binding inh	BAZ2B inh	VDR inhibitor	G9a inh	JMJD2A Tudor inh
CC(C)N1C(=O)/C(=C\c2nc3ccccc3c(=O)[nH]2)c2ccccc21	-18.1%	?	31.6µM*	?	25.1µM*	?
O=C(NCc1ccco1)c1ccc(N2CCOCC2)c([N+](=O)[O-])c1	-14.0%	-4.0%	-24.1%	0.4%	?	-23.6%
Cc1ccc(S(=O)(=O)c2nc(-c3ccc(F)cc3)oc2SCC(=O)NCC2CCCO2)cc1 (stereo not given)	-1.2%	23.5%	4.6%	-4.8%	?	-9.6%
O=[S+]1([O-])N=C(Oc2cccnc2)c2ccccc21	nt	nt	nt	nt	nt	2.1%
O=C1O[C@H](CO)[C@@H](O)[C@H](O)[C@H]1O	-12.7%	22.8%	nt	-7.8%	nt	-16.6%
CCOc1cc(/C=C2\C(=N)N3N=C(S(C)(=O)=O)SC3=NC2=O)ccc1OCCOc1cccc(OC)c1	26.7µM*	?	70.8µM*	?	-0.6%[2.33 µM]	79.4µM*
Cn1c(N)c(C#N)c(-c2ccccc2)c(C#N)c1=O	-7.9%	nt	nt	nt	nt	nt
O=C(CSc1nc(-c2ccccc2)c(-c2ccccc2)[nH]1)NCC1CCCO1 (stereo not given)	-8.7%	12.2%	?	-16.9%	28.2µM*	-10.1%
CCOC(=O)C(=CNNc1ccccc1)C(=O)OCC	?	-35.2%	?	50.1µM*	2µM*	79.4µM*
O=C(O)Cc1ccc(NC(=O)COc2ccc3ccccc3c2)cc1	-15.7%	19.8%	-7.2%	7.2%	18.0%	2.2%
ON(CCc1ccccn1)CCc1ccccn1	-12.8%	-6.1%	nt	-8.7%	nt	14.1µM*
O=S1(=O)c2cccc3cccc(c23)N1Cc1nnc(-c2ccccc2Br)o1	-20.6%	-12.9%	6.4%	4.7%	56.2µM*	-14.5%[11.4 µM]
O=C(CSc1nc2c(cnn2-c2ccccc2)c(=O)[nH]1)N1N=C(c2cccs2)CC1c1ccc(F)cc1 (stereo not given)	?	6.9%	-26.1%	1.5%	28.2µM*	-10.9%
CCOc1ccc(C2/C(=C(/O)c3ccc(Cl)cc3)C(=O)C(=O)N2CCCN(C)C)cc1OC (stereo not given)	nt	nt	11.5%	nt	?	nt
Nc1ncnc(Sc2ccccc2)c1[N+](=O)[O-]	-16.4%	15.7%	-7.7%	-12.1%	-5.8%[59 µM]	-9.7%
CCCCCC(=O)Nc1cccc(C2=NOC3(C2)C[C@H](C(N)=O)N(C(=O)CC#N)C3)c1 (stereo not given in full)	nt	nt	56.2µM*	nt	?	nt
O=C(O)CN1C(=O)/C(=C\c2ccc(OC(=O)c3ccco3)cc2)SC1=S	6.1%	-30.7%	-22.3%	?	8.91µM*	?
Cc1ccccc1OCC(=O)Nc1nnc(-c2ccncc2)s1	-27.9%	32.3%	-20.7%	24.4%	?	-12.0%
CCc1ccc2nc(N(CCCN(C)C)C(=O)c3ccc(S(=O)(=O)N4CCc5ccccc5C4)cc3)sc2c1	-3.1%	15.1%	?	-16.0%	nt	-13.6%
C=CCNC(=S)NNc1nc2c(c(=O)[nH]1)C1(CCCC1)Cc1ccccc1-2	?	-20.2%	?	?	?	?
CC(C)c1ccc(NC(=O)CS(=O)(=O)c2cccc3nsnc23)cc1	nt	17.9%[57 µM]	-14.6%	5.4%	-2.3%[59 µM]	-14.8%
CN(C)c1ccc(/C=C/C(=O)c2ccccc2)cc1[N+](=O)[O-]	-10.3%	?	14.1µM*	?	?	44.7µM*
CCOC(=O)c1cc(C)n(CCc2ccccc2)c1C	-6.4%	19.9%	-7.0%	9.1%	13.4%[59 µM]	-25.8%
COc1ccc(C(O)c2ncc(-c3ccccc3Cl)[nH]2)cc1F (stereo not given)	-19.8%	nt	nt	nt	nt	nt
Cc1ccc2nc(N3CC(C)OC(C)C3)nc(-c3ccccc3)c2c1 (stereo not given)	-0.7%	120.4%	29.5%[57.1 µM]	-9.3%	39.0%	47.2%
O=C(O)CN1C(=O)/C(=C\c2cccc(OCc3ccc(F)cc3)c2)SC1=S	26.7µM*	-8.7%	?	44.7µM*	44.7µM*	?
CCOC(=O)c1cn2ccc(C)cc2n1	26.7µM*	22.8%	4.8%	-15.1%	10.6%[0.501 µM]	?
COc1ccccc1Nc1cc(C(=O)NCCCN(C)c2ccccc2)c2ccccc2n1	nt	19.4%	-11.8%	-2.3%	-30.4%[59 µM]	-22.8%
